Where “and” joins values, the source holds several entries; their conditions need not be identical. Identical values can stand only once. More than one record can exist for a structure, and the calls need not agree. Calls of active or inactive are those of the source. How the source made its calls: active means hit-call score of the fitted dose curve at least 0.9, where 1 is the maximum; inactive means score below 0.9.
assay: ATG_CRE_CIS: Attagene CIS-FACTORIAL HepG2 Assay for human cAMP Responsive Element (CRE) binding protein 3 (AID 2282926); conditions: HepG2 CRE cis-reporter, Attagene multiplexed mRNA; actives raise or lower the signal
Description: ATG_CIS is a cell-based, multiplexed-readout assay that uses HepG2, a human liver cell line, with measurements taken at 24 hours after chemical dosing in a 24-well plate.ATG_CRE_CIS is one of 52 assay component(s) measured or calculated from the ATG_CIS assay. It is designed to make measurements of mRNA induction, a form of inducible reporter, as detected with fluorescence intensity signals by Reverse transcription polymerase chain reaction (RT-PCR) and Capillary electrophoresis technology.Data from the assay component ATG_CRE_CIS was analyzed into 1 assay endpoint. This assay endpoint, ATG_CRE_CIS, was analyzed with bidirectional fitting relative to DMSO as the negative control and baseline of activity. Using a type of inducible reporter, measures of mRNA for gain or loss-of-signal activity can be used to understand the reporter gene at the transcription factor-level as they relate to the gene CREB3. Furthermore, this assay endpoint can be referred to as a primary readout, because this assay has produced multiple assay endpoints where this one serves a reporter gene function. To generalize the intended target to other relatable targets, this assay endpoint is annotated to the dna binding intended target family, where the subfamily is basic leucine zipper.
Human liver HepG2 cells are transiently transfected with multiple reporter transcription units (MRTUs) in 6-well plates using FuGene 6 reagent (Roche; 3 ml FuGene/1 mg DNA). The MRTU constructs are regulated by a cis-regulating element (promoter). […] A major difference between the CIS and TRANS system is that in CIS activities of endogenous TFs are measured, whereas the TRANS assay evaluates changes in activities of exogenous, chimeric NR-Gal4 proteins. […] At the end of 24 hour incubation, total RNA was isolated using TriZol reagent (Invitrogen). The isolated RNA is then reverse-transcribed using oligo(dT) primer and Mo-MLV reverse transcriptase (Invitrogen) with DNAse I (Ambion) treatment for 30 min. The one-tenth of the produced cDNA was amplified by PCR using Taq DNA polymerase (Invitrogen) and two reporter sequence-specific primers. The PCR products were fluorescently labeled by primer extension with 6-arboxyfluorescein (6-FAM) 5'-labeled reporter sequence-specific primer (2 min at 95 C, 20 s at 68 C and 10 min at 72 C) and these products were digested with 5U of HpaI (New England Biolabs) for 2h at 37 C. The fragments were purified using Qiaquick PCR columns (Qiagen), analyzed on an ABI 3130xL genetic analyzer (Applied Biosystems) with peak positions identified by using a set of X-rhodamine (ROX)-labeled MapMarker1000 molecular weight standards (BioVentures). The raw capillary electrophoresis data was processed using Attagraph software (Attagene).

SMILES	outcome	AC50
CCCOC(=O)c1ccc(C(=O)OCCC)nc1	inactive	–
CCOC(=O)c1ccc(O)cc1	inactive	–
COC(=O)c1ccc(CNS(C)(=O)=O)cc1S(=O)(=O)NC(=O)Nc1nc(OC)cc(OC)n1	inactive	–
O=C(O)c1ccccc1	inactive	–
CCCN(CCC)c1c([N+](=O)[O-])cc(C(F)(F)F)c(N)c1[N+](=O)[O-]	inactive	–
COC(=O)c1cccc(C)c1S(=O)(=O)NC(=O)Nc1nc(OCC(F)(F)F)nc(N(C)C)n1	inactive	–
CC(=O)S[C@@H]1CC2=CC(=O)CC[C@]2(C)[C@H]2CC[C@@]3(C)[C@@H](CC[C@@]34CCC(=O)O4)[C@H]12	inactive	25.5 µM (active) and 17.9 µM (active) and 3.75 µM (active)
O=C(c1ccccc1)C1CCCCC1	inactive	–
c1ccc(Nc2ccccc2)cc1	inactive	–
c1ccc2[nH]c(-c3cscn3)nc2c1	inactive	–
CC(C)(c1ccc(O)cc1)c1ccc(O)cc1	inactive	64.3 µM (active) and 25.5 µM (active) and 22.7 µM (active)
Cc1nn(C)c(Oc2ccccc2)c1C=NOCc1ccc(C(=O)OC(C)(C)C)cc1	–	0.0405 µM (active)
CC(C)(C)[C@@H](O)[C@@H](Cc1ccc(Cl)cc1)n1cncn1	–	13.5 µM (active)
CCOC(=O)C(C)Oc1ccc(Oc2cnc3cc(Cl)ccc3n2)cc1 (stereo not given)	inactive	–
CCOC(=O)NCCOc1ccc(Oc2ccccc2)cc1	inactive	–
COC(=O)c1ccc(I)cc1S(=O)(=O)NC(=O)Nc1nc(C)nc(OC)n1	inactive	–
CCN(Cc1c(F)cccc1Cl)c1c([N+](=O)[O-])cc(C(F)(F)F)cc1[N+](=O)[O-]	inactive	–
O=C(c1ccc(O)cc1O)c1ccc(O)cc1O	inactive	–
COC(=O)c1ccccc1C(=O)O	inactive	–

SMILES	outcome	AC50
C#C[C@]1(O)CC[C@H]2[C@@H]3CCC4=CC(=O)CC[C@@H]4[C@H]3CC[C@@]21CC	inactive	–
CC(C)CCCCCCc1ccc(O)cc1	inactive	17.3 µM (active) and 16.4 µM (active)
CCCCC(CC)CN1C(=O)C2C3C=CC(C3)C2C1=O (stereo not given)	inactive	–
COC(=O)c1ccccc1S(=O)(=O)NC(=O)Nc1nc(OC(F)F)cc(OC(F)F)n1	inactive	–
COc1c(Cl)ccc(Cl)c1C(=O)O	inactive	–
C=CCOC(Cn1ccnc1)c1ccc(Cl)cc1Cl (stereo not given)	–	12.9 µM (active)
CC1(C)C(C=C(Cl)Cl)C1C(=O)OCc1cccc(Oc2ccccc2)c1 (stereo not given)	inactive	–
CCN(CC)C(=O)c1cccc(C)c1	inactive	–
CCCCOC(=O)C(C)Oc1ccc(Oc2ccc(C(F)(F)F)cn2)cc1 (stereo not given)	inactive	–
Oc1ccc(C(c2ccc(O)cc2)C(Cl)(Cl)Cl)cc1	inactive	–
C#CCOC(=O)[C@@H](C)Oc1ccc(Oc2ncc(Cl)cc2F)cc1	inactive	–
S=C([S-])NCCNC(=S)[S-].[Mn+2]	inactive	–
CCC(O)=C1C(=O)CC(C(=O)O)CC1=O (stereo not given)	inactive	–
CCSC(=O)N(CC(C)C)CC(C)C	inactive	–
CCOC(=O)C(C)Oc1ccc(Oc2nc3ccc(Cl)cc3o2)cc1 (stereo not given)	inactive	–
CN(C)C(=O)Nc1ccc(Cl)c(Cl)c1	inactive	–
COCCO	inactive	–
C[C@]12C[C@H](O)[C@H]3[C@@H](CCC4=CC(=O)CC[C@@]43C)[C@@H]1CC[C@@H]2C(=O)CO	inactive	–
